Where “and” joins values, the source holds several entries; their conditions need not be identical. Equal entries are not always repeated. Out of some 5,500 compounds screened, about 2,000 (36%) were called active. Another 18% or so got no clear call; they are omitted. Rule as the data show it: active = normalized growth mostly below about 0.91 (no sharp cut-off); inconclusive = no clear call, values can overlap the other calls; inactive = mostly above about 0.92. This is one part of the list.
Assay: chemical genetic growth profiling, strain panel (AID 1159580);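 also: tested at 20 µM; growth read once vehicle control cultures reached saturation at 30 °C; 1 = growth at the plate median or of vehicle wells; lower values mean less growth of the strain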
Conditions: S. cerevisiae deletion strains, growth OD

Measured: normalized growth

CC1OC1P(=O)(O)O (stereo not given)
inactive: locus YAL021C, strain ccr4, active compounds read low 1 | locus YAL026C, strain drs2, active compounds read low 1.02 | locus YAL030W, strain snc1, active compounds read low 0.998 | locus YAL040C, strain CLN3, active compounds read low 0.959 | locus YBL061C, strain skt5, active compounds read low 0.996 | locus YBR009C, strain hhf1, active compounds read low 0.978 | locus YBR021W, strain FUR4, active compounds read low 0.973 | locus YBR023C, strain chs3, active compounds read low 0.988 | locus YBR171W, strain sec66, active compounds read low 1 | locus YBR229C, strain ROT2, active compounds read low 0.994 | locus YBR231C, strain swc5, active compounds read low 0.992 | locus YBR279W, strain paf1, active compounds read low 0.991 | locus YCL011C, strain gbp2, active compounds read low 1.03 | locus YCL016C, strain dcc1, active compounds read low 0.984 | locus YCL029C, strain bik1, active compounds read low 0.993 | locus YCL061C, strain MRC1 (second series), active compounds read low 1.01 | locus YCL069W, strain vba3, active compounds read low 1 | locus YCR088W, strain abp1, active compounds read low 1 | locus YDL005C, strain med2, active compounds read low 0.977 | locus YDL035C, strain GPR1, active compounds read low 0.991 | locus YDL040C, strain nat1, active compounds read low 0.991 | locus YDL074C, strain BRE1, active compounds read low 1.04 | locus YDL101C, strain DUN1, active compounds read low 0.992 | locus YDL134C, strain PPH21, active compounds read low 0.977 | locus YDL185W, strain tfp1, active compounds read low 0.979 | locus YDL192W, strain arf1, active compounds read low 0.991 | locus YDR001C, strain nth1, active compounds read low 1 | locus YDR069C, strain doa4, active compounds read low 0.986 | locus YDR101C, strain arx1, active compounds read low 1 | locus YDR137W, strain rgp1, active compounds read low 1.01 | locus YDR150W, strain NUM1, active compounds read low 0.994 and 1 | locus YDR159W, strain sac3, active compounds read low 0.934 | locus YDR162C, strain NBP2, active compounds read low 0.987 | locus YDR195W, strain ref2 0.983 | locus YDR297W, strain sur2, active compounds read low 1.01 | locus YDR318W, strain mcm21, active compounds read low 0.984 | locus YDR334W, strain swr1, active compounds read low 1 | locus YDR335W, strain msn5, active compounds read low 0.996 | locus YDR363W, strain ESC2, active compounds read low 0.974 | locus YDR388W, active compounds read low 0.988 | locus YDR392W, strain spt3, active compounds read low 0.892 | locus YDR502C, strain sam2, active compounds read low 0.983 | locus YEL003W, strain gim4, active compounds read low 1 | locus YEL037C, strain rad23, active compounds read low 1 | locus YEL061C, strain CIN8 (second series), active compounds read low 1 | locus YEL061C, strain CIN8, active compounds read low 1 | locus YER002W, strain NOP16, active compounds read low 0.978 | locus YER015W, strain faa2, active compounds read low 0.981 | locus YER016W, strain bim1, active compounds read low 0.974 | locus YER110C, active compounds read low 0.987 | locus YER111C, strain swi4, active compounds read low 1 | locus YER155C, strain BEM2 (second series), active compounds read low 0.965 | locus YER155C, strain BEM2, active compounds read low 0.994 | locus YER167W, strain BCK2, active compounds read low 0.973 | locus YFR010W, strain ubp6, active compounds read low 1 | locus YGL078C, strain dbp3, active compounds read low 0.988 | locus YGL086W, strain mad1, active compounds read low 1 | locus YGL167C, strain pmr1, active compounds read low 0.997 | locus YGL173C, strain kem1, active compounds read low 0.99 | locus YGL227W, strain vid30, active compounds read low 1 | locus YGL240W, strain doc1, active compounds read low 0.968 | locus YGL248W, strain PDE1, active compounds read low 1.01 | locus YGL253W, strain hxk2, active compounds read low 1.03 | locus YGR078C, strain PAC10, active compounds read low 1.02 | locus YGR135W, strain pre9, active compounds read low 0.966 | locus YGR252W, strain gcn5, active compounds read low 0.982 | locus YHR013C, strain ard1, active compounds read low 0.987 | locus YHR027C, strain rpn1, active compounds read low 0.993 | locus YHR030C, strain SLT2, active compounds read low 0.994 | locus YHR079C, strain IRE1 (second series), active compounds read low 0.989 | locus YHR094C, strain hxt1, active compounds read low 0.987 | locus YHR129C, strain ARP1, active compounds read low 0.987 | locus YHR142W, strain chs7, active compounds read low 1.01 | locus YHR200W, strain rpn10, active compounds read low 0.989 | locus YIL066C, strain RNR3, active compounds read low 1 | locus YIL073C, strain SPO22, active compounds read low 0.944 | locus YIL125W, strain kgd1, active compounds read low 0.992 | locus YIR030C, strain dcg1, active compounds read low 0.985 | locus YJL092W, strain hpr5, active compounds read low 1 | locus YJL095W, strain BCK1 (second series), active compounds read low 0.998 | locus YJL095W, strain BCK1, active compounds read low 1.01 | locus YJL115W, strain asf1, active compounds read low 1 | locus YJL129C, strain trk1, active compounds read low 1.01 | locus YJL134W, strain LCB3, active compounds read low 0.989 | locus YJL154C, strain vps35, active compounds read low 0.996 | locus YJL164C, strain tpk1, active compounds read low 0.986 | locus YJL166W, strain qcr8, active compounds read low 0.986 | locus YJL168C, strain set2, active compounds read low 0.989 | locus YJL187C, strain SWE1 (second series), active compounds read low 1.02 | locus YJR043C, strain POL32, active compounds read low 1.01
